Sampled rows, rich in hits. Any-hit rate of the full collection: about 19%.
IL1B secr inh: qHTS for Inhibitors of Inflammasome Signaling: IL-1-beta AlphaLISA Primary Screen; THP-1 LPS/ATP IL-1B secretion, AlphaLISA, 16 h; hits give low values; 4.7% of 360,000 active; activity change, % at 57.5 µM; in the data active means activity change below about -50%; inconclusive means mostly about -30% to -49%
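THP-1 cells pretreated 1 hr with compounds (up to 57.5 uM final), then stimulated with LPS (250 ng/mL final) plus ATP (1.25 mM final); secreted IL-1B measured by AlphaLISA after 16 hr, decreased signal indicating inhibition.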
DT40 TDP1 CPT: qHTS for Inhibitors of human tyrosyl-DNA phosphodiesterase 1 (TDP1): qHTS in cells in presence of CPT | chicken DT40 Tdp1-/-;hTDP1 cells + 20 nM CPT, ATP luminescence, 48 h | Potency, µM (top dose mostly 46.2 µM), inactives show top-dose activity change, negative = growth inhibition, most hits filed as inhibitors | 12% of 420,000 active | AID 686979, 2013; further: potency means the concentration at half of the fitted maximal effect; nearly all actives have a fitted effect of over 55% in size
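Chicken DT40 Tdp1-/- cells complemented with human TDP1, 400 cells/well, exposed to compounds plus 20 nM camptothecin for at least 48 h at 37 C; viability read as ATP content by CellTiter-Glo luminescence.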
ELG1 repair inh: qHTS screen for small molecules that inhibit ELG1-dependent DNA repair in human embryonic kidney (HEK293T) cells expressing luciferase-tagged ELG1 | HEK293T ELG1-luciferase reporter, luminescence, 16 h; DNA damage induced by 5-fluorouridine | Potency, µM (titrated, usually from 46.1 µM), without a hit: top-dose activity change, negative = inhibition, actives largely listed as inhibitors | 2.3% of 330,000 active; further: potency means the concentration at half of the fitted maximal effect; nearly all actives have a fitted effect of over 55% in size
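Quantitative HTS, concentration-response format. 2,000 cells/well co-treated with 5-fluorouridine and compound, 16 hr in 5% CO2 at 37 °C; ONE-Glo luminescence read after 30 min.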
HT1080-NT tox: qHTS for induction of synthetic lethality in tumor cells producing 2HG: qHTS for the HT-1080-NT fibrosarcoma cell line; HT-1080-NT fibrosarcoma viability, CellTiter-Glo ATP luminescence, 48 h; Potency, µM (highest dose often 46.1 µM), without a hit: top-dose activity, negative = less viability, usual class: cytotoxic; 1.6% of 360,000 active; AID 686970, 2013;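 further: NT is the 2HG producing partner of a matched IDH1 knockdown line; potency means the concentration at half of the fitted maximal effect; 0% = DMSO-treated cells and -100% = media-only wells without cells; nearly all actives have a fitted effect of over 55% in size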
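HT-1080-NT fibrosarcoma cells (2HG-overproducing), 750 cells/well in RPMI with 5% FBS, dosed after 2 h and incubated 48 h at 37C. CellTiter-Glo luminescence normalized to DMSO and no-cell wells; concentration-response curves fitted and classed.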
HT1080 IDH1KD tx: qHTS for induction of synthetic lethality in tumor cells producing 2HG: qHTS for the HT-1080-IDH1KD cell line; HT-1080 IDH1 knockdown viability, ATP luminescence, 48 h; Potency, µM (top dose mostly 46.1 µM), for the others: at the highest dose activity, negative = toxicity, actives largely listed as cytotoxic; 2% of 360,000 active;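 further: potency means the concentration at half of the fitted maximal effect; 0% = DMSO wells and -100% = cell-free medium wells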
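Using the IDH1-knockdown HT-1080 line run in the same batch and compound series as the NT line, viability after 48 h at 37 °C was determined by CellTiter-Glo luminescence and expressed as % activity.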
DT40 TDP1 no CPT: qHTS for Inhibitors of human tyrosyl-DNA phosphodiesterase 1 (TDP1): qHTS in cells in absence of CPT; 15% of 420,000 active; DT40 Tdp1-/- hTDP1 cells, no CPT, ATP luminescence, 48 h; Potency, µM (top dose mostly 46.2 µM), without a hit: top-dose activity change, negative = growth inhibition, hits mostly inhibitors; further: potency means the concentration at half of the fitted maximal effect; nearly all actives have a fitted effect of over 55% in size
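Chicken DT40 Tdp1-/- cells stably complemented with human TDP1 were seeded at 400 cells/well with DMSO in place of 20 nM camptothecin. After compound pinning, cells grew at least 48 hr at 37 °C; viability read by CellTiter-Glo luminescence.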
Active calls of the source: *; i = inactive; ? = inconclusive; . = no result given. Unless noted, the call rests on the fitted dose curve; in most records, active means well fitted curve in the direction sought with a large enough effect; inconclusive means small, poorly fitted or top-dose-only effect, or another doubt; inactive means no such curve, though single readings can be large; an effect the other way counts as inactive or inconclusive. Unless noted, on the % scale 0 is the no-effect control and ±100 the full control effect.

SMILES	IL1B secr inh	DT40 TDP1 CPT	ELG1 repair inh	HT1080-NT tox	HT1080 IDH1KD tx	DT40 TDP1 no CPT
COc1cc(Nc2ncnc3onc(-c4ccc(Cl)cc4)c23)cc(OC)c1	.	?	.	.	.	21µM*
COc1ccc(NC(=O)c2cc(-c3ccc(OC)c(OC)c3)nc3ccccc23)c(OC)c1	6	29µM*	?	-6%	-28%	16µM*
COc1ccc(C2CCCN2C(=S)Nc2cccc(Cl)c2C)cc1OC (centres undefined)	-23	?	?	19%	-9%	?
Cc1ccc(S(=O)(=O)N2CCN(C(=O)COC(=O)CCCOc3ccccc3)CC2)c(C)c1	13	-19%	1%	13%	0%	-23%
O=C(COC(=O)/C=C/c1ccc(C(F)(F)F)cc1)NCc1ccco1	2	-2%	-7%	3%	-1%	-5%
CCc1nc(SCC(=O)Nc2ccc(N(C)C)cc2)c2ccccc2n1	?	?	?	-2%	-12%	15µM*
COc1c(CC=C(C)C)c(O)cc2oc(=O)c3c4ccc(O)cc4oc3c12	-4	?	.	1%	-1%	18µM*
Cc1ccc(OCC(=O)N2CCN(c3nnc(-c4ccccc4)c4ccccc34)CC2)cc1	-73*	?	?	?	?	?
Cc1ccc(C(C)(C)C)cc1S(=O)(=O)N1CC(=O)Nc2ccccc21	-100*	-5%	-2%	?	-11%	?
Cc1ccc(OCc2nnc(SCC(=O)Nc3nccs3)n2-c2ccccc2)cc1C	3	?	-1%	11%	10%	?
CCOC(=O)c1nnc(-c2ccc(C)cc2)nc1Sc1cccc(Cl)c1	1	9.2µM*	4%	1%	11%	?
CCN1CCC(N2CCN(c3ccc(Cl)cc3)CC2)CC1	12	5%	8%	-7%	-10%	-19%
Cn1cnc(S(=O)(=O)N2CCCCC2c2cc(C(=O)Nc3cccc(C#N)c3)no2)c1 (centres undefined)	-22	?	.	-5%	2%	-7%
O=C(Oc1ccc(Cl)c2cccnc12)c1cccc([N+](=O)[O-])c1	-18	1.3µM*	?	-10%	-1%	0.92µM*
CNc1nc(-c2ccccc2)[n+](-c2ccc(C)cc2)s1	-79*	3.3µM*	-7%	-9%	1%	5.2µM*
O=C(Nc1ccccc1)c1nc(S(=O)(=O)Cc2ccccc2F)ncc1Cl	.	1.1µM*	.	.	.	1.1µM*
O=C(NCCC1CCCCN1S(=O)(=O)c1ccccc1)C(=O)Nc1ccc(F)cc1 (centres undefined)	?	?	-3%	3%	-3%	?
O=C(COC(=O)/C=C/c1ccccc1)NC1CCCCCC1	-1	-4%	4%	15%	10%	-6%
CCn1c(/C=C\c2ccccc2C)nc2ccccc2c1=O	-15	23µM*	-16%	-1%	3%	13µM*
CCN(CCNC(=O)C1CCCN(Cc2nc(-c3ccc(OC)cc3)oc2C)C1)c1ccccc1 (centres undefined)	-73*	16µM*	?	?	-30%	23µM*
COc1ccccc1Oc1nc(-c2ccccc2)cc(C)c1S(C)(=O)=O	-5	?	-22%	?	?	18µM*
CC1CCCCC1NC(=O)/C(C#N)=C/c1ccccc1F (centres undefined)	-101*	-104%	26µM*	?	18µM*	-100%
COc1ccc(NC(=O)COc2ccc(N(C)S(=O)(=O)c3ccc(Cl)cc3)cc2)cc1	-52*	-11%	?	-6%	-9%	?
CCCCC(O)(CCCC)C(=O)N/N=C(\C)c1ccc(Cl)cc1	-54*	?	?	-8%	-17%	?
Cc1ccc2nc(Nc3nc(CSc4nnc(C)s4)cc(=O)[nH]3)nc(C)c2c1	-88*	?	1%	0%	1%	15µM*
SMILES	IL1B secr inh	DT40 TDP1 CPT	ELG1 repair inh	HT1080-NT tox	HT1080 IDH1KD tx	DT40 TDP1 no CPT
Cc1ccc(N2C(=O)c3cccc4c(Oc5ccccc5[N+](=O)[O-])ccc(c34)C2=O)c(C)c1	13	10µM*	?	16%	4%	6.5µM*
CC(=O)Oc1ccc(C(=O)COC(=O)CNC(=O)COc2ccccc2C)cc1	.	-27%	.	.	.	?
Cc1ccc(-n2c3c(c(=O)[nH]c2=O)C(NC(=O)C(C)(C)C)(C(F)(F)F)C(=O)N3)cc1 (centres undefined)	.	6%	.	.	.	2%
COc1ccc(C2c3c(oc4ccc(Cl)cc4c3=O)C(=O)N2CCN2CCOCC2)cc1 (centres undefined)	-10	13%	0%	30%	?	-20%
O=S(=O)(Nc1ccccn1)c1cnc(Cl)c(Br)c1	5	-3%	5%	13%	0%	-18%
Cc1ccc(CCNc2ncnc3onc(-c4ccc(F)cc4)c23)cc1	.	-1%	.	.	.	2%
CC(=O)N(CC(=O)N(CC(=O)O)c1ccc(Cl)cc1)c1ccc(Cl)cc1	9	-2%	.	9%	-5%	-6%
COc1ccc(S(=O)(=O)Cc2ccc(C(=O)N3CCN(c4cccc(C)c4)C(C)C3)o2)cc1 (centres undefined)	11	5.2µM*	13µM*	2.6µM*	12µM*	5.2µM*
CC(C)c1cccc(C(C)C)c1NC(=O)COC(=O)C1=COCCO1	7	16%	-13%	1%	13%	-1%
CC(NS(=O)(=O)c1ccc(Br)cc1F)[C@H](O)c1ccccc1 (some centres undefined)	4	-13%	.	1%	5%	?
CCCOC(=O)c1cccc(NC(=O)CSc2nnc3cc(C)c4ccccc4n23)c1	.	-21%	.	.	.	-4%
COc1ccc2c(c1)c(=O)c(C(=O)c1ccc(F)cc1)cn2CC(=O)Nc1ccc(F)cc1	-24	?	-18%	-11%	-4%	?
Cc1ccc(C(=O)NN(CCC(=O)NC(C)(C)C)C2=NS(=O)(=O)c3ccccc32)cc1	-5	-8%	12%	14%	20%	-1%
